Assay outcomes (PubChem)
PNC inhibitor: High Content Assay for Compounds that inhibit the Assembly of the Perinucleolar Compartment; PC3M PTB-GFP, PNC prevalence imaging, 16 h; stronger effect = lower value; activity change (PNC), negative = inhibition, % at 10 µM; 140,000 compounds, 3.1% hits; AID 2417, 2010;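 active = readout at or below -70, meaning at least 70% loss of cells showing the perinucleolar compartment, a nuclear body marking cancer cells; inconclusive = readout between -30 and a set limit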;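 also: plate controls were DMSO wells for no effect and camptothecin positive control wells for full effect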
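Read-out is percentage of cells bearing a perinucleolar compartment, from automated 20x imaging of fixed, Hoechst-stained PC3M PTB-GFP cells. Cells were seeded 4 h, then exposed 16 h to compound (23 nl of library stock) in duplicate plates.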
12-hLO inh: qHTS Assay for Inhibitors of 12-hLO (12-human lipoxygenase). Polyunsaturated fatty acid lipoxygenase ALOX12 (Homo sapiens), P18054. purified 12-hLO, xylenol orange hydroperoxide absorbance. Potency, µM (top dose mostly 57.1 µM), without a hit: top-dose activity change, negative = inhibition, most hits filed as inhibitors. 150,000 compounds, 0.12% hits; active = well fitted inhibition curve with a large enough effect; inconclusive = small, poorly fitted or top-dose-only effect; also: potency is read from the fitted curve at half-maximal effect; nearly all actives have a fitted effect of over 55% in size
Target sequence (P18054 whole entry, looked up): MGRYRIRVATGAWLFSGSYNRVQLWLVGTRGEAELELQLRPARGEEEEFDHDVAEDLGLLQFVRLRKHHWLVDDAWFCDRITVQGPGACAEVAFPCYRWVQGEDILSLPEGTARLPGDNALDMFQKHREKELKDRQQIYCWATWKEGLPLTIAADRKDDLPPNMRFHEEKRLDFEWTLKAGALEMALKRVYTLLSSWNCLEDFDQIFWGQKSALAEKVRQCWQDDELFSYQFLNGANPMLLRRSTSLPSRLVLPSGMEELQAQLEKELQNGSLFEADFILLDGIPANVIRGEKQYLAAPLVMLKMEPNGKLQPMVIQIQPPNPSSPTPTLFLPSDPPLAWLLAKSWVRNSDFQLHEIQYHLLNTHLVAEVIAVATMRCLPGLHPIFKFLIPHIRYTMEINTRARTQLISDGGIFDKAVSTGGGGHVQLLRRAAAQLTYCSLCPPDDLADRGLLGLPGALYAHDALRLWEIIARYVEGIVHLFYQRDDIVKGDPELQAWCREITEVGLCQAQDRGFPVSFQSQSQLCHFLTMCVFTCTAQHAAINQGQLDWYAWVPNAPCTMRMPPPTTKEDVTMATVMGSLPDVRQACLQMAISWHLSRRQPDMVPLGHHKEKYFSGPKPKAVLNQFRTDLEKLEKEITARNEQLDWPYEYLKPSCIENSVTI
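Hydroperoxide formation by human 12-lipoxygenase from 40 uM arachidonic acid was followed colorimetrically via ferric-xylenol orange complex, using the 573/405 nm absorbance ratio. Enzyme concentration was 150 nM, with 30 min reaction at room temperature.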
LMNA splice mod: qHTS Assay for Modulators of Lamin A Splicing. HeLa LMNA splicing GFP/RFP minigene ratio, 48 h. Potency, µM (titrated, usually from 46.1 µM), inactives show top-dose ratio change, negative = inhibition, hits mostly inhibitors. 200,000 compounds, 0.01% hits. AID 1487, 2009; active = well fitted inhibition curve with a large enough effect in the signal ratio, with a control signal flat, not every such curve was filed as active; inconclusive = small, poorly fitted or top-dose-only effect, or effect the other way, or a change in a side signal; the % refers to the signal ratio; also: potency is read from the fitted curve at half-maximal effect
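S3 HeLa cells stably expressing lamin A-EGFP splicing minigene plus DsRed2, 600 cells/well, 48 h compound exposure at 37C. Laser-scanning cytometry; analysed as GFP (500-530 nm)/RFP (575-640 nm) total intensity ratio; 0.5% DMSO vehicle.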
ALDH1A1 block: qHTS Assay for Inhibitors of Aldehyde Dehydrogenase 1 (ALDH1A1). AID 1030, 2008. Purified ALDH1A1, NADH fluorescence, propionaldehyde substrate. Potency, µM (doses to about 75.3 µM), for the others: at the top dose activity, negative = inhibition, hits mostly inhibitors. Aldehyde dehydrogenase 1A1 (Homo sapiens), P00352. 220,000 compounds, 7.3% hits;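 also: potency is read from the fitted curve at half-maximal effect; plate controls were no enzyme wells and a reference inhibitor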
HPGD inh: qHTS Assay for Inhibitors of HPGD (15-Hydroxyprostaglandin Dehydrogenase); 15-hydroxyprostaglandin dehydrogenase [NAD(+)] (Homo sapiens), P15428; purified HPGD, NADH fluorescence kinetic, PGE2 substrate; Potency, µM, without a hit: at the top dose activity change, negative = inhibition, actives largely listed as inhibitors; 150,000 compounds, 4.3% hits; also: potency is read from the fitted curve at half-maximal effect
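20 nM HPGD preincubated 15 min at room temperature with compound in 50 mM Tris-HCl pH 8, 0.01% Tween 20. Started with 1 mM NAD+ and 30 uM prostaglandin E2; NADH fluorescence (360/450 nm) read 5 times over 30-s intervals, last minus first.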
Numbers without * were called inactive; [ ] = remark or other dose. This is a sample that favours compounds with a hit; in the whole collection about 10% have one here. Unless noted, calls follow the shape of the dose curve; as a rule, active = well fitted inhibition curve with a large enough effect (not every such curve was filed as active); inconclusive = small, poorly fitted or top-dose-only effect, or another doubt; inactive = no such curve, though single readings can be large or run the other way. Unless noted, % is scaled to controls: 0 for no effect and ±100 for the full control effect.

Results for Cc1ccc(Cn2c(SCC(=O)NCC3CCCO3)nc3c2c(=O)n(C)c(=O)n3C)cc1 (configuration not stated) ?
ALDH1A1 block: 22µM*

How did Cc1ccc(S(=O)(=O)/C(C#N)=C/c2c(N3CCC(C(N)=O)CC3)nc3ccccn3c2=O)cc1 do in these assays?
PNC inhibitor: inconclusive; 12-hLO inh: inconclusive; LMNA splice mod: -7%; ALDH1A1 block: inconclusive; HPGD inh: 25µM*

Results for Cc1cc(OCC(=O)Nc2ccncc2)ccc1[N+](=O)[O-] ?
LMNA splice mod: inconclusive; ALDH1A1 block: 10µM*

What do the screens show for `COc1ccc(C(=O)NC(=S)Nc2ccc3c4c(cccc24)CC3)cc1OC`?
PNC inhibitor: inconclusive; 12-hLO inh: 2%; LMNA splice mod: 3%; ALDH1A1 block: 13µM*; HPGD inh: -15%

Results for COc1ccc(N=C/C=C2\C=C(c3ccccc3)OC(C)(C)O2)cc1 ?
PNC inhibitor: -15; 12-hLO inh: -8%; LMNA splice mod: inconclusive; ALDH1A1 block: 2.2µM*; HPGD inh: -29%

What do the screens show for `CC(=O)c1cccc(NS(=O)(=O)c2cc3c(cc2C)n(C)c(=O)c(=O)n3C)c1`?
LMNA splice mod: 5%[46 µM]

What do the screens show for `COc1ccc(NC(=O)CCC(=O)N(Cc2ccc(OC)c(OC)c2)c2nccs2)c(OC)c1`?
LMNA splice mod: 1%[46 µM]; ALDH1A1 block: -4%

How did O=C(OC(c1ccccc1)c1nccc2ccccc12)c1cc([N+](=O)[O-])cc([N+](=O)[O-])c1 (configuration not stated) do in these assays?
PNC inhibitor: inconclusive; 12-hLO inh: 3%; LMNA splice mod: -18%; ALDH1A1 block: -11%; HPGD inh: -6%

How did CCOc1ccc(CCNC(=O)CSc2nn(-c3ccc(C)c(Cl)c3)c(=S)s2)cc1OCC do in these assays?
PNC inhibitor: inconclusive; 12-hLO inh: -8%; LMNA splice mod: -4%; ALDH1A1 block: 28µM*; HPGD inh: -25%

How did Cc1ccc(S(=O)(=O)NNC(=O)NC23CC4CC(CC(C4)C2)C3)cc1 do in these assays?
PNC inhibitor: 13; 12-hLO inh: -1%; LMNA splice mod: -6%; ALDH1A1 block: -5%; HPGD inh: 2%

Results for CCOc1cc(-c2nnc(SCC(=O)Nc3ccc(F)c(F)c3)nc2-c2ccc(OC)c(OCC)c2)ccc1OC ?
LMNA splice mod: -13%[46 µM]

Results for Nc1ncnc2c1nc(Sc1ccc(Cl)cc1)n2[C@@H]1O[C@H]2COP(=O)(O)O[C@@H]2[C@H]1O ?
12-hLO inh: -4%

How did CC1CCCN(c2ccc(C(=O)OCn3nnc4ccccc4c3=O)cc2[N+](=O)[O-])C1 (configuration not stated) do in these assays?
PNC inhibitor: -22; 12-hLO inh: -5%; LMNA splice mod: -9%; ALDH1A1 block: -2%; HPGD inh: 16µM*

Results for CCCc1ccc(/C=C2\C(=O)c3ccccc3C(O)=C2C(=O)OCC)cc1 ?
PNC inhibitor: inconclusive; 12-hLO inh: -22%; LMNA splice mod: inconclusive; ALDH1A1 block: inconclusive; HPGD inh: 4.5µM*

What do the screens show for `O=C(/C=C/c1ccc(F)cc1)N1CCN(S(=O)(=O)/C=C/c2ccccc2)CC1`?
LMNA splice mod: -29%[46 µM]; ALDH1A1 block: 2%

Results for CCCNC(=O)Nc1cc(C(=O)NCc2cccc(OCC)c2)ccc1N1CCCC1 ?
LMNA splice mod: 1%[46 µM]

Results for CCCC(O)(CCN(C)C)c1ccc(OC)cc1 (configuration not stated) ?
PNC inhibitor: 20; 12-hLO inh: -2%; LMNA splice mod: -7%; ALDH1A1 block: 10µM*; HPGD inh: 5%

What do the screens show for `Cc1cc(SCC(=O)N/N=C/c2ccc(O)c(O)c2O)c(C)cc1Br`?
PNC inhibitor: 35; 12-hLO inh: inconclusive; LMNA splice mod: inconclusive; ALDH1A1 block: 4.5µM*; HPGD inh: 10µM*

Results for COC(=O)c1ccccc1NC(=O)CSc1nc(-c2ccco2)cc(C(F)(F)F)n1 ?
PNC inhibitor: -82*; 12-hLO inh: -1%; LMNA splice mod: inconclusive; ALDH1A1 block: 4%; HPGD inh: -20%

Results for C/C(=N/N=C/c1ccc(N(C)C)cc1)c1ccccc1 ?
PNC inhibitor: 24; 12-hLO inh: 6%; LMNA splice mod: 8%; ALDH1A1 block: 25µM*; HPGD inh: -16%

How did CCOC(=O)N1CCN(C(=O)c2cc(-c3ccc(OCC)cc3)nc3ccccc23)CC1 do in these assays?
PNC inhibitor: -95*; 12-hLO inh: -12%; LMNA splice mod: inconclusive; ALDH1A1 block: inconclusive; HPGD inh: inconclusive

What do the screens show for `CN(C)C(=O)c1nc2ccc(Cl)cn2c1CN1CCCC(OCc2cccnc2)C1` (configuration not stated)?
LMNA splice mod: 3%[46 µM]; ALDH1A1 block: 8%

What do the screens show for `Cc1nnc(C)c2c(C)n(-c3ccc(Br)cc3)c(C)c12`?
PNC inhibitor: inconclusive; 12-hLO inh: 2%; LMNA splice mod: 1%; ALDH1A1 block: 4%; HPGD inh: 2%

Results for COc1cc(/C=C2/S/C(=N/S(=O)(=O)c3ccccc3)NC2=O)c([N+](=O)[O-])cc1OC ?
PNC inhibitor: inconclusive; 12-hLO inh: -12%; LMNA splice mod: 4%; ALDH1A1 block: -3%; HPGD inh: 5µM*

How did CC1CCCC(NC(=O)c2cn(C)c3ccc(S(=O)(=O)N4CCCC4)cc3c2=O)C1C (configuration not stated) do in these assays?
PNC inhibitor: 46; 12-hLO inh: -1%; LMNA splice mod: 17%; ALDH1A1 block: 5.6µM*; HPGD inh: -11%

Results for Cn1c(COc2ccccc2)nnc1SCc1cc(=O)[nH]c2ccccc12 ?
PNC inhibitor: -107*; 12-hLO inh: 0%; LMNA splice mod: -14%; ALDH1A1 block: -4%; HPGD inh: inconclusive

Results for Cc1nn(C)cc1CN(C)Cc1c(C(=O)N(C)Cc2ccccc2)nc2ccccn12 ?
LMNA splice mod: 18%[46 µM]; ALDH1A1 block: 13%

Results for C=Cc1ccc(Cn2c(=O)cc(C)c3c(C)nn(-c4ccccc4)c32)cc1 ?
LMNA splice mod: -11%[46 µM]

Results for CSc1ccc(/C=N/N2CCN(C)CC2)cc1 ?
LMNA splice mod: 26%[46 µM]; ALDH1A1 block: 1%

How did O=C(NCC1CCCO1)c1ccccc1 (configuration not stated) do in these assays?
PNC inhibitor: 5; 12-hLO inh: 2%; LMNA splice mod: 0%; ALDH1A1 block: 4%; HPGD inh: 20µM*

Results for Cc1cc(NC(=O)CSc2nnc(NC(=O)C3CC(=O)N(c4ccccc4)C3)s2)no1 (configuration not stated) ?
PNC inhibitor: 25; 12-hLO inh: -1%; LMNA splice mod: -7%; ALDH1A1 block: -2%; HPGD inh: -13%

Results for CCC(=O)Nc1cc(-c2nn(C)c(=O)c3ccccc23)ccc1N1CCOCC1 ?
PNC inhibitor: 19; 12-hLO inh: 10%; LMNA splice mod: 4%; ALDH1A1 block: inconclusive; HPGD inh: -12%
